Test results published in PubChem BioAssay AID504332 (National Center for Advancing Translational Sciences (NCATS), 2011).
About 31,000 (8.9%) of roughly 350,000 compounds were called active. A call without a number means that no potency is given here. Another 15% or so got no clear call; they are omitted. Many of the other results were omitted from the sample, so actives are more common in it than they were. A number with no mark means an inactive call. The call rests on the fitted dose curve; in most records, active means well fitted inhibition curve with a large enough effect; inconclusive means small, poorly fitted or top-dose-only effect; inactive means no such curve, though single readings can be large or run the other way.

biological target: Histone-lysine N-methyltransferase EHMT2 (Homo sapiens) (UniProt Q96KQ7); assay: qHTS Assay for Inhibitors of Histone Lysine Methyltransferase G9a; conditions: G9a H3K9 monomethylation, AlphaScreen, 2 h; series mostly up to 59 µM; further: nearly all actives have a fitted effect of over 75% in size
Sequence (Q96KQ7 913-1193 limits assumed): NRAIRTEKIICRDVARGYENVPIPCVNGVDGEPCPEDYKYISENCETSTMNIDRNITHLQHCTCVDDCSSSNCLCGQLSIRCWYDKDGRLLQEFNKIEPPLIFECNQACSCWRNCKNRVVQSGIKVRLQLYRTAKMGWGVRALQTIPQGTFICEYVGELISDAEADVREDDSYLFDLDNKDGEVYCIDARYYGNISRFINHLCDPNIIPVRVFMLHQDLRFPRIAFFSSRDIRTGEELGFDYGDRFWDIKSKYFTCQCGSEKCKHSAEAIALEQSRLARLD
Summary of the method: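 Using a bead-based AlphaScreen, monomethylated H3K9 product from 2 h room-temperature reactions (G9a 20 nM, peptide 500 nM, SAM 20 uM) was detected with 0.5 ug/mL rabbit anti-H3K9me1 antibody.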
Potency means the concentration at half of the fitted maximal effect.

Row | SMILES | activity, negative = inhibition | Potency
1 | COC(=O)c1cccc(NC(=O)CN2CCC(NC(=O)c3cc(OC)c(OC)c(OC)c3)CC2)c1 | – | inactive
2 | COc1ccc2c(CC(=O)OCC(=O)NC(N)=O)coc2c1 | -0.798% [at 102 µM] | –
3 | Cc1ccc(Nc2ccc3cc(S(=O)(=O)N4CCCCC4)ccc3n2)cc1F | – | inactive
4 | Cc1c(Cl)cccc1NC(=O)C(=O)NCCc1csc2nc(-c3ccccc3F)nn12 | – | inactive
5 | C=CCN1C(=NC(=O)COc2ccccc2)SC2CS(=O)(=O)CC21 (stereo unspecified) | – | inactive
6 | CCCC(=O)NC(=S)Nc1ccc(CN2CCOCC2)cc1 | – | inactive
7 | COc1ccc(-c2cn(-c3ccc(C)cc3)c(=O)n2CC(=O)Nc2ccc(OC)c(OC)c2)cc1 | – | inactive
8 | CCOc1ccc(N(CC)C(=O)C2CCN(S(=O)(=O)c3cccc4nonc34)CC2)cc1 | – | inactive
9 | CC(CN1CCC(n2nccc2NC(=O)C2CCCC2)CC1)c1ccccc1 (stereo unspecified) | – | inactive
10 | CCCn1c(=O)c2[nH]c(C3CCCC3)nc2n(CCC)c1=O | – | inactive
11 | CCOc1ccccc1-c1cc(C(=O)N2CCOCC2)c2ccccc2n1 | 45.7% [at 102 µM] | –
12 | Cc1ccc(NC(=O)CN2C(=O)C(c3ccc(F)cc3)=NC23CCCCCC3)c(C)c1 | – | inactive
13 | CCOc1ccc(NC(=O)c2nc(SCC)ncc2Cl)cc1 | – | inactive
14 | NC(=O)c1c(Nc2nc3c(F)cccc3s2)sc2c1CCCC2 | – | 2.82 µM (active)
15 | Cc1ccc(-c2csc(NC3OC(=O)c4ccccc43)n2)cc1 (stereo unspecified) | -11.2% [at 102 µM] | –
16 | Cc1cccc(N2CCN(c3c(CN4CCCC4)c(=O)oc4ccccc34)CC2)c1C | – | inactive
17 | COc1cc(C(=O)NCC(=O)N2CC=C(c3ccccc3)CC2)cc(OC)c1OC | – | inactive
18 | O=C(CC1SC(=Nc2ccccc2)N(Cc2ccccn2)C1=O)Nc1cccc(Cl)c1 (stereo unspecified) | – | 8.91 µM (active)
19 | COc1ccc(C)cc1NC(=O)CCCN1C(=O)NC(C)(C)C1=O | 20.4% [at 2.33 µM] | –
20 | CCN(CC)C(=O)CN(c1cccc([N+](=O)[O-])c1)S(=O)(=O)c1ccccc1 | – | inactive
21 | O=C(NCCc1ccccc1)c1cnc2sc(N3CCCC3)nn2c1=O | – | inactive

Row | SMILES | activity, negative = inhibition | Potency
22 | O=C(c1cc(S(=O)(=O)N2CCOCC2)ccc1Cl)N1CCOCC1 | – | inactive
23 | Cc1cc(SCc2c(F)cccc2Cl)nc(=O)[nH]1 | -5.25% [at 0.501 µM] | –
24 | CC(NC(=O)c1ccc(N2CCNCC2)c([N+](=O)[O-])c1)C12CC3CC(CC(C3)C1)C2 (stereo unspecified) | – | inactive
25 | CC(=O)c1ccc(NC(=O)C(C)NCc2ccc(Cl)cc2)cc1 (stereo unspecified) | – | inactive
26 | COC(=O)c1ccc(NC(=O)CCc2c(C)nn(-c3ccc(N4CCCC4)nn3)c2C)cc1 | – | inactive
27 | O=C(c1ccc2c(c1)N(Cc1ccccc1F)C(=O)c1ccccc1S2(=O)=O)N1CCOCC1 | – | inactive
28 | COCc1[nH][nH]c(=O)c1C=Nc1ccc(F)cc1F | – | 20 µM (active)
29 | COC(=O)c1cc2occc2n1Cc1nc(-c2ccc(C)cc2)oc1C | – | inactive
30 | COc1ccc(-n2ncc3c2CC(C)(C)CC3NC(=O)CCc2c(C)nn(C)c2C)cc1 (stereo unspecified) | – | inactive
31 | O=[N+]([O-])c1ccc(N2CCN(CC(O)COc3ccccc3)CC2)cc1 (stereo unspecified) | -0.815% [at 102 µM] | –
32 | COCCN1C(=O)N[C@@H](c2ccccc2)C(C(=O)OC)=C1C | – | inactive
33 | CCOc1cc(-c2nnc(SCC(=O)NC3CCCCC3)nc2-c2ccc(OC)c(OCC)c2)ccc1OC | – | 8.91 µM (active)
34 | Cc1cc(C(=O)N/N=C\C(Br)=C\c2ccccc2)c(C)o1 | – | inactive
35 | O=C(CN1C(=O)NC2(CCCCC2)C1=O)NCCc1c[nH]c2ccccc12 | – | inactive
36 | COc1cccc(-n2c(=S)sc3c(=O)n(-c4ccccc4C)c(SCC(=O)O)nc32)c1 | – | inactive
37 | Cc1ccc(S(=O)(=O)N2CCN(C(=O)c3ccccc3-c3nc4ccccc4s3)CC2)c(C)c1 | -36.1% [at 102 µM] | –
38 | N#CCC(=O)NC(=O)NCC1CC1 | – | 39.8 µM (active)
39 | Cc1ccc(N2C(=O)S/C(=C/c3cn(C)c4ccccc34)C2=O)cc1 | – | inactive
40 | Cn1c(=O)[nH]c(=O)c2c1nc(Br)n2CCCCSc1nc2ccccc2o1 | – | inactive
41 | CC1=C(C)CC2C(=O)N(c3cccc4ccccc34)C(=O)C2C1 (stereo unspecified) | – | 7.94 µM (active)
42 | CC(C)CC(=O)NC(=S)NNC(=O)c1cccc([N+](=O)[O-])c1 | – | 22.4 µM (active)

Row | SMILES | activity, negative = inhibition | Potency
43 | O=C(Cc1ccc(Cl)cc1)NC1CCS(=O)(=O)C1 (stereo unspecified) | – | inactive
44 | COC(=O)c1c(NC(=O)c2ccc(Cl)c(Cl)c2)sc2c1CCCC2 | – | inactive
45 | COc1ccc(CCNC(=O)CCNS(=O)(=O)c2cc(Br)cnc2N)cc1OC | – | inactive
46 | O=C(O)/C=C/c1ccc(S(=O)(=O)N2CCCCCC2)cc1 | – | inactive
47 | CN(C(=O)CN(CCO)CC(=O)N(C)C(C)(C)Cc1ccccc1)C(C)(C)Cc1ccccc1 | – | inactive
48 | O=C(CSc1nc2nccnc2c(=O)n1Cc1cccs1)Nc1ccccc1F | – | inactive
49 | Cc1ccc(C2Nc3cccc4cccc(c34)N2)cc1 | – | 10 µM (active)
50 | O=C(Nc1ccc2ccccc2c1)/C(=C/c1cccc(Br)c1)NC(=O)c1ccco1 | – | inactive
51 | S=c1[nH]nc(-c2cccs2)n1/N=C/c1cccs1 | – | 1.26 µM (active)
52 | Cc1csc2nc(COc3ccc(NC(=O)COc4ccccc4)cc3)cc(=O)n12 | – | inactive
53 | O=C(CN1CCCCC1)Nc1ccccc1C(=O)NC1CC1 | – | inactive
54 | COC(=O)/C=C\C(=O)Nc1cccc([N+](=O)[O-])c1 | – | 1.41 µM (active)
55 | O=C(c1ccc(Br)cc1)N(Cc1cccs1)c1ccc(F)cc1 | – | inactive
56 | O=C(COc1ccccc1Cl)Nc1ccc2nc(SCC(=O)N3CCCC3)sc2c1 | – | inactive
57 | COC(=O)c1ccc(COC(=O)CNC(=O)c2cccc(OC)c2)o1 | – | inactive
58 | COc1cccc(NC(=O)C2CCN(c3cc(C)nc4c(-c5ccc(Cl)cc5)c(C)nn34)CC2)c1 | – | inactive
59 | COc1ccccc1CNc1nc2ccc(Cl)cc2n2cnnc12 | – | inactive
60 | COc1ccc(CN2CCCC(CNC(=O)c3ccc(F)cc3)C2)cc1OC (stereo unspecified) | – | inactive
61 | COCCNC(=S)N(CCc1c(C)[nH]c2ccc(C)cc12)Cc1cccnc1 | – | 70.8 µM (active)
